PubChem BioAssay AID2315 (National Center for Advancing Translational Sciences (NCATS), 2010)
Among all 290,000 compounds or so, about 27,000 (9.3%) were called active. This excerpt belongs to a sample that is enriched for actives. Values without a mark were called inactive. Rule as the data show it: active = inhibition mostly above about 28% (no sharp cut-off); inactive = mostly below about 43%.

experiment: A qHTS for Small Molecule Inhibitors of Shiga Toxin; details: Vero cells, Shiga toxin protein synthesis inhibition reporter; at 38.7 µM, active compounds read high; also: 0% is about no effect

Structure (SMILES) | inhibition
O=C(NC(=S)Nc1ncccn1)c1ccccc1Br | 9.32%
CCOC(=O)c1cc2c(nc1NC(=S)Nc1ccccc1)CC(C)(CC)OC2 (centres undefined) | -8.83%
Cc1ccc(C(=O)N/C(=C\c2cn(C)c3ccccc23)C(=O)N2CCN(C)CC2)cc1 | -1.79%
Cc1ccccc1N1CC(C(=O)Nc2ccc3c(c2)OCO3)CC1=O (centres undefined) | 21.6%
COc1ccc(C2=NS(=O)(=O)N(C)C(C(=O)NC(C)c3ccccc3)=C2)cc1 (centres undefined) | 10.4%
CCCCNC(=O)c1cn(CC)c2cc(N3CCN(C(=O)c4ccco4)CC3)c(F)cc2c1=O | -7.36%
COc1ccc(/C=C2\SC(=O)N(CCC(=O)NC3CCS(=O)(=O)C3)C2=O)cc1 (centres undefined) | 65.1% (active)
O=C(Cc1c(F)cccc1Cl)Nc1ncc([N+](=O)[O-])s1 | 75.5% (active)
CCCCC(CC)CNCc1cccn1CCN1CCOCC1 (centres undefined) | -23.2%
CN1CCN(CCCCOc2cccc3ccccc23)CC1 | 29.7%
COc1ccc(-n2nnnc2-c2nc3ccccc3s2)cc1 | 77.2% (active)
COc1ccc(/C=C2\CCc3ccccc3C2=O)c(OC)c1OC | 77.4% (active)
COc1ccc(C(=O)N[C@H](C(=O)NCc2ccccc2)C(C)C)cc1 | 2.84%
O=C(COc1ccccc1)Nc1ccc(C(=O)N2CCCC2)cc1 | 9.15%
COc1ccc(CNC(=O)CCN2C(=O)c3ccccc3C2=O)cc1 | 4.69%
CC(=O)c1c(C)[nH]c(C(=O)OCC(=O)NCCC(C)C)c1C | -4.2%
Cc1ccc(N2CCN(C(=O)c3cccs3)CC2)c(C)c1 | 8.46%
O=C(Nc1ccc([N+](=O)[O-])cc1)C1(c2ccccc2)CCOCC1 | -4.2%
Cc1cccc(C)c1NC(=O)CSc1nc2c([nH]1)c(=O)n(C)c(=O)n2C | -8.9%
Cc1ccc(NC(=O)CNCc2ccccn2)cc1S(=O)(=O)N(C)C | 40.8%

Structure (SMILES) | inhibition
Cc1cc(CO)nn1-c1ccc([N+](=O)[O-])cc1 | 12.4%
COc1ccc(/C=C/C(=O)N2CCCC2)cc1OC | 3.99%
O=S(=O)(c1ccc(Cl)cc1)c1nc(-c2ccccc2F)oc1NCCN1CCOCC1 | -6.01%
Clc1cccc(Cl)c1OCCOCCNCc1ccccc1 | 1.14%
CCOC(=O)C1CCN(Cc2nnc(-c3cccc(Br)c3)o2)CC1 | -4.47%
Cn1nc(-c2ccccc2)c(-c2nc(-c3ccc(Cl)cc3)no2)c1Cl | -16%
Cc1ccc(-c2noc(CC(c3ccccc3)c3ccccc3)n2)cc1 | -20.2%
Cc1cccnc1NC(=O)Cn1c(=O)oc2ccccc21 | 30.2%
Cc1ccc(-c2ccc(/C=N/NC(=O)CN3CCOCC3)o2)cc1[N+](=O)[O-] | -4.74%
O=C(Nc1cccc(Cl)c1)c1cc(S(=O)(=O)N2CCCCC2)c[nH]1 | -7.57%
CC(=O)Nc1ccc(S(=O)(=O)Nc2nc(-c3ccc(C(C)(C)C)cc3)cs2)cc1 | -13.5%
COc1cc(C2NC(=O)NC(c3ccccc3)=C2C(C)=O)c(Br)cc1OCC(N)=O (centres undefined) | -4.39%
COc1cccc2sc(Nc3nc(C)c(C(C)=O)s3)nc12 | 29.8%
CC(C)CNS(=O)(=O)c1ccc(CCC(=O)NCc2ccc(Cl)cc2)cc1 | -10.9%
Nc1ccccc1Sc1ccc(C(F)(F)F)cc1[N+](=O)[O-] | -8.21%
c1ccc(Nc2nc(-c3ccncc3)cs2)nc1 | 75.1% (active)
Cc1ccccc1CSc1nnc(Cn2c(=O)sc3ccccc32)n1C | -3.34%
Cc1cc(S(=O)(=O)N2CCOCC2)ccc1OCC(=O)Nc1cccc(C(F)(F)F)c1 | -13.1%
c1ccc(CN=C2Nc3ccccc3CS2)nc1 | 59.8% (active)
O=C(O)C1CCCCC1C(=O)N1CCN(S(=O)(=O)c2ccc(F)cc2)CC1 (centres undefined) | -21.1%

Structure (SMILES) | inhibition
Cc1cccc(S(=O)(=O)N2CN(CC3CCCO3)c3nc4ccccc4nc32)c1 (centres undefined) | -6.17%
O=S(=O)(NC1CCCCC1N1CCCCC1)c1ccc(Cl)cc1 (centres undefined) | -21.5%
Cc1cccc(C)c1NC(=O)C(Cl)C(=O)c1ccccc1 (centres undefined) | -15.6%
COc1ccc(OCc2nnc3n2N=C(c2ccccc2)C(CC(=O)O)S3)cc1 (centres undefined) | -9.4%
O=C(CCS(=O)(=O)c1ccc(Br)cc1)NCCc1ccc(Cl)cc1 | -14.4%
Cc1cc(C)nc(N/N=C/c2c(C)oc3ccccc23)n1 | 29.2%
Cc1ccc(NC(=O)Nc2ccc3oc(C)nc3c2)cc1 | 144% (active)
Cc1cccc(NC(=O)Nc2nnc(-c3ccccc3)o2)c1 | -5.35%
Cc1ccc2sc(N(CCN(C)C)C(=O)/C=C/c3cccs3)nc2c1C | -3.15%
O=C(c1ccccc1)N1CCN(C(=O)c2cc3nc(-c4ccccc4)cc(C(F)(F)F)n3n2)CC1 | 3.38%
CC1CN(C(=S)SCC(=O)c2ccccc2)CC(C)O1 (centres undefined) | 94.2% (active)
Cc1cc(-n2nc(C)cc2C)n2ncc(-c3ccccc3)c2n1 | 63.4% (active)
CCOc1cccc(-c2nnc(SCC(=O)NC3CC3)n2C)c1 | 27%
Cc1ccc(Cl)cc1NC(=O)C1CCCN(c2cnccn2)C1 (centres undefined) | -10.6%
Cc1cccc(C(=O)c2cccc(C)c2)c1 | 43.6%
O=C(Nc1nc2ccc([N+](=O)[O-])cc2s1)c1ccncc1 | 35%
COC(=O)CCC(=O)N1CCCC(CO)(Cc2ccccc2)C1 (centres undefined) | 110% (active)
CCOC(=O)c1cc2n(c1N)-c1ccccc1C2=O | 72.9% (active)
CCN(CC)CCN(C(=O)c1ccc(N2C(=O)CCC2=O)cc1)c1nc2cc3c(cc2s1)OCO3 | 29.6%
